Source: PubChem BioAssay (Tox21)
Records with an inconclusive call do not appear. A call without a number means that no potency is given here. Activity calls are given as the source filed them. The call rests on the fitted dose curve; in most records, active means well fitted cell-killing curve with a large enough effect in the repeat runs; inconclusive means weak or mixed curves, or effect the other way; inactive means no such curve, though single readings can be large or run the other way.

Assay: qHTS assay to identify small molecule agonists of the farnesoid-X-receptor (FXR) signaling pathway - cell viability counter screen (AID 743218); further: nearly all actives have a fitted effect of over 45% in size
Conditions: FXR-bla HEK293T viability, CellTiter-Glo luminescence, 16 h; series mostly up to 62.6 µM
Source text: U.S. Tox21 Program National Center for Advancing Translational Sciences [NCATS] NIH Chemical Genomics Center [NCGC] U.S. Environmental Protection Agency [EPA] National Institutes of Environmental Health Sciences [NIEHS] National Toxicology Program [NTP] U.S. Food and Drug Administration [FDA] Tox21 Assay Overview: The farnesoid-X-receptor (FXR), a nuclear hormone receptor, is highly expressed in liver, intestine, kidney and adrenal cortex. Natural ligands of FXR are the bile acids (Cholic acid, Chenodeoxy cholic acid etc). FXR is an important regulator of diverse metabolic pathways, including the bile acid homeostasis, lipid and glucose metabolisms. FXR regulates the expression of target genes by binding either as a monomer or as a heterodimer with the retinoid X receptor (RXR). Numerous studies have reported that FXR exerts protective function during cholestasis, diabetes, liver regeneration, and cancer. To identify compounds that activate FXR signaling, GeneBLAzer FXR-UAS-bla HEK 293T cell line (Invitrogen, Carlsbad, CA) containing a beta-lactamase reporter gene under the control of a UAS response element was used to screen the Tox21 10K compound library. The cytotoxicity of the Tox21 compound library against the FXR-bla cell line was tested in parallel by measuring the cell viability using CellTiter-Glo assay in the same wells.
Tox21 Assay Protocol Summary: FXR-bla cells were dispensed at 5000 cells/5uL/well in 1536-well black wall/clear bottom plates using a Multidrop Combi (Thermo Fisher Scientific, Waltham, MA) dispenser. After the assay plates were incubated at 37 C and 5% CO2 for 5 h, 23 nL of compounds dissolved in DMSO, positive controls or DMSO only was transferred to the assay plate by a Pintool station (Kalypsys, San Diego, CA). The assay plates were incubated at 37C for 16 h. After 1 uL of LiveBLAzerTM B/G FRET substrate was added using a Bioraptr Flying Reagent Dispenser (FRD) workstation (Beckman Coulter, Indianapolis, IN), the plates were incubated at room temperature for 2 h, and fluorescence intensity was measured by an Envision plate reader (PerkinElmer, Shelton, CT). For cell viability readout that measures cytotoxicity, 4uL/well of CellTiter-Glo reagent was added into the assay plates using a Bioraptr FRD. After 30 min incubation at room temperature, the luminescence intensity in the plates was measured using a ViewLux plate reader (PerkinElmer).

Row | Structure (SMILES) | Potency
1 | CCCCCCC | inactive
2 | CC(C)C[C@H](NC(=O)OCC1c2ccccc2-c2ccccc21)C(=O)O | inactive
3 | CCCC(CCC)(C(=O)OCC)C(=O)OCC | inactive
4 | CCN[C@H]1CN(CCCOC)S(=O)(=O)c2sc(S(N)(=O)=O)cc21 | inactive
5 | CN(C)CC[C@@H](c1ccc(Cl)cc1)c1ccccn1 | inactive
6 | O=C(O)[C@@H]1CSCN1 | inactive
7 | O=C1CCCCCCCCCCC(=O)OCCO1 | inactive
8 | CCc1cc2cc(OC)c(OC)cc2c(Cc2ccccc2)n1 | inactive
9 | CCOc1ccccc1N | inactive
10 | CC(C)Nc1nc(N)nc(Cl)n1 | inactive
11 | OCC(CBr)(CBr)CBr | inactive
12 | OCCN1CCN(CCO)CC1 | inactive
13 | COC(C)CCO (stereo not given) | inactive
14 | CCN(O)CC | inactive
15 | C[C@@H](N)C(=O)O | inactive
16 | CCOC(=O)C(Br)c1ccccc1 (stereo not given) | inactive
17 | NC1=NCC2c3ccccc3Cc3ccccc3N12 (stereo not given) | inactive
18 | CO[Si](C)(C)OC | inactive
19 | CCCCCCCCOC(=O)CCCCCCCCC(=O)OCCCCCCCC | inactive
20 | Cc1ccccc1C(=O)Nc1ccc(C(=O)N2CCCC(O)c3cc(Cl)ccc32)c(C)c1 (stereo not given) | inactive

Row | Structure (SMILES) | Potency
21 | C1CCOC1 | inactive
22 | CCCCCOc1ccc(C2SC(=O)NC2=O)cc1OCC (stereo not given) | inactive
23 | CC(C)NC[C@@H](O)COc1cccc2ccccc12 | inactive
24 | O=[N+]([O-])c1nccn1CO[C@@H](CO)[C@H](O)CO | inactive
25 | CCC(=O)O[C@]1(C(=O)SCF)[C@H](C)C[C@H]2[C@@H]3C[C@H](F)C4=CC(=O)C=C[C@]4(C)[C@@]3(F)[C@@H](O)C[C@@]21C | inactive
26 | CCOC(=O)[C@H](CCc1ccccc1)N[C@@H](C)C(=O)N1Cc2cc(OC)c(OC)cc2C[C@H]1C(=O)O | inactive
27 | ClC(Cl)Cl | inactive
28 | O=C1C=CC(=O)O1 | inactive
29 | COc1nc(C)nc(NC(=O)NS(=O)(=O)c2ccccc2OCCCl)n1 | inactive
30 | O=CCCc1ccccc1 | inactive
31 | O=C1CCCCC1C1CCCCC1 (stereo not given) | inactive
32 | CC(=O)N(CC(O)CN(C(C)=O)c1c(I)c(C(=O)NCC(O)CO)c(I)c(C(=O)NCC(O)CO)c1I)c1c(I)c(C(=O)NCC(O)CO)c(I)c(C(=O)NCC(O)CO)c1I (stereo not given) | inactive
33 | CN1CCN(N)CC1 | inactive
34 | C=CCCCCCCCCO | inactive
35 | CCCCCCCCCC/C=C/C#N | inactive
36 | NNS(=O)(=O)c1ccc(Oc2ccc(S(=O)(=O)NN)cc2)cc1 | inactive
37 | c1ccc(CN(CC2=NCCN2)c2ccccc2)cc1 | inactive
38 | NCCCN1CCN(CCCN)CC1 | inactive
39 | Cc1cccc(C)c1NC(=O)CN1CCCCCC1 | inactive
40 | CC(C)CC(=O)OCc1ccccc1 | inactive
